This is part of a sample that, as a whole, favours compounds with a hit. Of some 79,000 tested, about 15% had one in any assay. Unmarked numbers belong to inactive results. Calls of active or inactive are those of the source. Rule as the data show it: active = growth inhibition above about 70%; inactive = the rest.

A short description of assay [1]: NCI Yeast Anticancer Drug Screen. Data for the rad50 strain (AID 155).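 Also: 0% = growth of vehicle-only cultures of the same strain.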 To be noted: S. cerevisiae rad50 strain growth inhibition, hits give high values. The gist of the method: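 A DNA repair-deficient yeast mutant serves as the test organism; compound-induced growth inhibition is calculated against vehicle-treated cells.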
A short description of assay [2]: NCI Yeast Anticancer Drug Screen. Data for the mec2-1 strain (AID 157). To be noted: S. cerevisiae mec2-1 strain, hits give high values. The gist of the method:
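mec2-1 yeast strain, carrying an alteration in DNA damage repair or cell cycle control, was exposed to compounds; growth inhibition was measured relative to vehicle-treated controls.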

Assay [3] can be described thus: NCI Yeast Anticancer Drug Screen. Data for the sgs1 mgt1 strain (AID 161).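 Also: 0% = growth of cultures given vehicle only.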 To be noted: S. cerevisiae sgs1 mgt1 strain, hits give high values. In short, it runs like this:
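This yeast growth screen uses a strain with defined DNA-repair lesions; compound-treated growth is compared with vehicle-treated growth.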

A short description of assay [4]: NCI Yeast Anticancer Drug Screen. Data for the cln2 rad14 strain (AID 165).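 Also: 0% = growth equal to vehicle treated cultures.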 To be noted: S. cerevisiae cln2 rad14 strain, hits give high values. The gist of the method:
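Yeast carrying cln2 and rad14 alterations (cell cycle control and DNA damage repair) were exposed to compounds. Growth inhibition was measured against vehicle-treated controls.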

A short description of assay [5]: NCI Yeast Anticancer Drug Screen. Data for the bub3 strain (AID 167). To be noted: S. cerevisiae bub3 mutant strain, hits give high values. In short, it runs like this: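 Inhibition values come from growth of compound-treated mutant yeast normalised to vehicle-treated controls.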
Assay [6] in a line: NCI Yeast Anticancer Drug Screen. Data for the mlh1 rad18 strain (AID 175). To be noted: S. cerevisiae mlh1 rad18 strain growth inhibition, hits give high values. In short, it runs like this:
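Growth inhibition of the yeast strain was measured after compound exposure and expressed relative to vehicle-treated controls. The strain carries defined defects in DNA damage repair.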

Where [7] appears, read: at 5.0 µM (retest, dose inferred, filed as 0.5).
Where [8] appears, read: at 50.0 µM (retest, dose inferred, filed as 5.0).

Take `ON1CCc2c([nH]c3ccccc23)C1c1ccc(Cl)cc1` (stereo not given): the growth inhibition in assay [1] (setting [7]) is -8%; in assay [1] (setting [8]), 93% (active); in assay [1] (at 50.0 µM), 54.5%; in assay [2] (setting [7]) it was -9%; in assay [2] (setting [8]) it was 91% (active); in assay [2] (at 50.0 µM) it was 34.4%. In addition, the growth inhibition in assay [3] (setting [7]) is 1%; in assay [3] (setting [8]), 98% (active); in assay [3] (at 50.0 µM), 85.4% (active); in assay [4] (setting [7]), -8%; in assay [4] (setting [8]), 88% (active); in assay [4] (at 50.0 µM), 55.7%. The growth inhibition in assay [5] (setting [7]) is -6%; in assay [5] (setting [8]), 96% (active); in assay [5] (at 50.0 µM), 40.1%; in assay [6] (setting [7]), -2%; in assay [6] (setting [8]) it was 96% (active); in assay [6] (at 50.0 µM) it was 79.2% (active).
Consider `CCCCCCCCCCCCCCCC(=O)N1CCOCC1`, for which the growth inhibition in assay [1] (setting [7]) is -4%; in assay [1] (setting [8]), 94% (active); in assay [1] (at 50.0 µM) it was 31.4%; in assay [2] (setting [7]), -5%; in assay [2] (setting [8]), 97% (active); in assay [2] (at 50.0 µM), 31.8%. For the same compound, the growth inhibition was -4% in assay [3] (setting [7]); 98% (active) in assay [3] (setting [8]); -13.7% in assay [3] (at 50.0 µM); 1% in assay [4] (setting [7]); 62% in assay [4] (setting [8]); -64.8% in assay [4] (at 50.0 µM). Moreover, the growth inhibition in assay [5] (setting [7]) was -8%; in assay [5] (setting [8]), 98% (active); in assay [5] (at 50.0 µM) it was 21.2%; in assay [6] (setting [7]), 17%; in assay [6] (setting [8]), 93% (active); in assay [6] (at 50.0 µM), 28.1%.
Consider `COc1ccc(-c2[nH]c(-c3ccc(OC)cc3)c(-c3ccccn3)c2-c2ccccn2)cc1`, for which the growth inhibition in assay [1] (setting [7]) is -4%; in assay [1] (setting [8]), 16%; in assay [1] (at 50.0 µM), 80.7% (active); in assay [2] (setting [7]), -16%; in assay [2] (setting [8]), 18%; in assay [2] (at 50.0 µM), 91.7% (active). Besides, the growth inhibition is 0% in assay [3] (setting [7]); 25% in assay [3] (setting [8]); 95.4% (active) in assay [3] (at 50.0 µM); 7% in assay [4] (setting [7]); 27% in assay [4] (setting [8]); 69.5% in assay [4] (at 50.0 µM). Moreover, the growth inhibition was 4% in assay [5] (setting [7]); -7% in assay [5] (setting [8]); 83.5% (active) in assay [5] (at 50.0 µM); -19% in assay [6] (setting [7]); 11% in assay [6] (setting [8]); 94.7% (active) in assay [6] (at 50.0 µM).
As for `C[C@@H]1CC=C[C@@H](NC(=O)OCc2ccccc2)[C@H]1C=O`, the growth inhibition was -4% in assay [1] (setting [7]); 30% in assay [1] (setting [8]); 13.6% in assay [1] (at 50.0 µM); -5% in assay [2] (setting [7]); -2% in assay [2] (setting [8]); -7.1% in assay [2] (at 50.0 µM). Also, the growth inhibition in assay [3] (setting [7]) was -2%; in assay [3] (setting [8]) it was 15%; in assay [3] (at 50.0 µM) it was 69.3%; in assay [4] (setting [7]), -8%; in assay [4] (setting [8]) it was 12%; in assay [4] (at 50.0 µM), 15.7%. In addition, the growth inhibition is -18% in assay [5] (setting [7]); 47% in assay [5] (setting [8]); 5.3% in assay [5] (at 50.0 µM); -20% in assay [6] (setting [7]); 40% in assay [6] (setting [8]); 80.2% (active) in assay [6] (at 50.0 µM).
On to `COc1ccc(C(=O)c2cc(Cl)ccc2N)cc1`, for which the growth inhibition was 16% in assay [1] (setting [7]); 93% (active) in assay [1] (setting [8]); 99% (active) in assay [1] (at 50.0 µM); -1% in assay [2] (setting [7]); 87% (active) in assay [2] (setting [8]); 98.2% (active) in assay [2] (at 50.0 µM). The growth inhibition in assay [3] (setting [7]) is 8%; in assay [3] (setting [8]), 91% (active); in assay [3] (at 50.0 µM) it was 99.1% (active); in assay [4] (setting [7]), -8%; in assay [4] (setting [8]), 71% (active); in assay [4] (at 50.0 µM), 92.1% (active). The growth inhibition is 1% in assay [5] (setting [7]); 73% (active) in assay [5] (setting [8]); 99.2% (active) in assay [5] (at 50.0 µM); -1% in assay [6] (setting [7]); 95% (active) in assay [6] (setting [8]); 94.2% (active) in assay [6] (at 50.0 µM).
Regarding `CN1C/C(=C\c2ccccc2)C(=O)C(c2ccccc2)C1` (stereo not given), the growth inhibition is -1% in assay [1] (setting [7]); 94% (active) in assay [1] (setting [8]); 1.9% in assay [1] (at 50.0 µM); 0% in assay [2] (setting [7]); 95% (active) in assay [2] (setting [8]); 19.9% in assay [2] (at 50.0 µM). Further, the growth inhibition is 0% in assay [3] (setting [7]); 96% (active) in assay [3] (setting [8]); 28.8% in assay [3] (at 50.0 µM); 1% in assay [4] (setting [7]); 94% (active) in assay [4] (setting [8]); -20.6% in assay [4] (at 50.0 µM). Also, the growth inhibition in assay [5] (setting [7]) is -7%; in assay [5] (setting [8]) it was 95% (active); in assay [5] (at 50.0 µM), 77.2% (active); in assay [6] (setting [7]), -1%; in assay [6] (setting [8]), 95% (active); in assay [6] (at 50.0 µM), 31.4%.
Regarding `COc1ccc2c(c1)CC/C(=C\c1ccc(OCCN(C)C)cc1)C2=O`, the growth inhibition in assay [1] (setting [7]) is 12%; in assay [1] (setting [8]) it was 19%; in assay [1] (at 50.0 µM), 40.2%; in assay [2] (setting [7]), 2%; in assay [2] (setting [8]), 15%; in assay [2] (at 50.0 µM), 48.8%. Further, the growth inhibition in assay [3] (setting [7]) is 8%; in assay [3] (setting [8]) it was 33%; in assay [3] (at 50.0 µM), 44.8%; in assay [4] (setting [7]), 8%; in assay [4] (setting [8]) it was -3%; in assay [4] (at 50.0 µM) it was 15.4%. Besides, the growth inhibition in assay [5] (setting [7]) is 12%; in assay [5] (setting [8]), 25%; in assay [5] (at 50.0 µM), 20.4%; in assay [6] (setting [7]) it was 6%; in assay [6] (setting [8]), 28%; in assay [6] (at 50.0 µM), 57%.
Regarding `C/C(CC(O)(C(F)(F)F)C(F)(F)F)=N/Nc1ccc([N+](=O)[O-])cc1[N+](=O)[O-]`, the growth inhibition in assay [1] (setting [7]) was 16%; in assay [1] (setting [8]), 99% (active); in assay [1] (at 50.0 µM) it was 99.2% (active); in assay [2] (setting [7]), -11%; in assay [2] (setting [8]), 99% (active); in assay [2] (at 50.0 µM), 99.5% (active). Besides, the growth inhibition in assay [3] (setting [7]) was -2%; in assay [3] (setting [8]) it was 99% (active); in assay [3] (at 50.0 µM), 99.5% (active); in assay [4] (setting [7]), 13%; in assay [4] (setting [8]) it was 99% (active); in assay [4] (at 50.0 µM), 99.3% (active). For the same compound, the growth inhibition in assay [5] (setting [7]) is -10%; in assay [5] (setting [8]), 100% (active); in assay [5] (at 50.0 µM), 99.5% (active); in assay [6] (setting [7]), 12%; in assay [6] (setting [8]) it was 99% (active); in assay [6] (at 50.0 µM), 99.3% (active).
On to `CCC1=C(c2ccc(OC(C)=O)cc2)Cc2cc(OC(C)=O)ccc21`, for which the growth inhibition in assay [1] (setting [7]) was -14%; in assay [1] (setting [8]) it was 64%; in assay [1] (at 50.0 µM), -4.5%; in assay [2] (setting [7]), -13%; in assay [2] (setting [8]), 67%; in assay [2] (at 50.0 µM), -9%. For the same compound, the growth inhibition in assay [3] (setting [7]) was -3%; in assay [3] (setting [8]), 72% (active); in assay [3] (at 50.0 µM), 5.55%; in assay [4] (setting [7]) it was -9%; in assay [4] (setting [8]) it was 79% (active); in assay [4] (at 50.0 µM) it was 4%. The growth inhibition in assay [5] (setting [7]) was -3%; in assay [5] (setting [8]), 83% (active); in assay [5] (at 50.0 µM), 26%; in assay [6] (setting [7]), -13%; in assay [6] (setting [8]) it was 84% (active); in assay [6] (at 50.0 µM), 4.55%.
Consider `O=C(CC1Sc2ccccc2NC1=O)Nc1ccc([N+](=O)[O-])cc1[N+](=O)[O-]` (stereo not given), for which the growth inhibition was 30% in assay [1] (setting [7]); 81% (active) in assay [1] (setting [8]); 88% (active) in assay [1] (at 50.0 µM); 25% in assay [2] (setting [7]); 89% (active) in assay [2] (setting [8]); 93.3% (active) in assay [2] (at 50.0 µM). In addition, the growth inhibition in assay [3] (setting [7]) was 51%; in assay [3] (setting [8]) it was 98% (active); in assay [3] (at 50.0 µM) it was 81.8% (active); in assay [4] (setting [7]) it was 34%; in assay [4] (setting [8]), 62%; in assay [4] (at 50.0 µM), 28.9%. The growth inhibition in assay [5] (setting [7]) was 36%; in assay [5] (setting [8]), 97% (active); in assay [5] (at 50.0 µM), 92% (active); in assay [6] (setting [7]) it was 51%; in assay [6] (setting [8]), 96% (active); in assay [6] (at 50.0 µM), 86.9% (active).

The record behind these values is PubChem BioAssay (NCI).
